The list is not random: actives were taken first. Their share in the collection is about 1.5%.
GALK inhibitor: galactokinase (human) inhibition | P51570 | Purified GALK, Kinase-Glo residual ATP luminescence | Potency, µM (titrated, usually from 57.5 µM), inactives show at the top dose activity change, negative = inhibition, actives largely listed as inhibitors | hit rate 0.007% among 270,000; also: potency is read from the fitted curve at half-maximal effect
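ATP-depletion format; final 35 uM ATP, 100 uM D-galactose, 5 nM enzyme; pH 8.0 HEPES/Mg2+ buffer; 60 min RT; luminescence read 10 min after detection reagent.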
Giardia killer: kills Giardia lamblia; Giardia lamblia trophozoite viability; activity change, % at 7.66 µM, hits read low; hit rate 0.15% among 340,000; in the data active = activity change below about -80%; inconclusive = between about -30% and that limit;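 also: parasites exposed to compound for two days anaerobically before the ATP read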
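Compounds were tested on trophozoites seeded at 100 cells/well and held 48 hrs at 37 deg C anaerobically. An ATP-based luminescent kit measured the remaining live cells.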
rTrxR1 inhibitor: blocks rat thioredoxin reductase 1. AID 588453. hit rate 1% among 390,000. recombinant rTrxR1, NADPH fluorescence consumption, selenite substrate. O89049. Potency, µM (highest dose often 114 µM), for the others: top-dose activity change, negative = inhibition, usual class: inhibitors; also: potency is read from the fitted curve at half-maximal effect; nearly all actives have a fitted effect of over 65% in size
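Rat TrxR1 (90 nM in the dispensed reagent) was pre-reduced with 400 uM NADPH for 5 min at room temperature, then incubated with compound for 15 min. After 400 uM selenite was added, NADPH fluorescence (Ex 340/Em 450 nm) was followed for 8 min.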
PI4K2A block: inhibitors of human PI4K2A; Q9BTU6; purified PI4K2A, ADP-Glo luminescence, 1 h; hits give low values; activity change, negative = inhibition, % at 76.9 µM; hit rate 0.13% among 420,000; in the data active = activity change below about -50%; inconclusive = mostly about -30% to -49%;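 also: -100% = wells without enzyme as full effect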
Target sequence (Q9BTU6 whole entry, looked up): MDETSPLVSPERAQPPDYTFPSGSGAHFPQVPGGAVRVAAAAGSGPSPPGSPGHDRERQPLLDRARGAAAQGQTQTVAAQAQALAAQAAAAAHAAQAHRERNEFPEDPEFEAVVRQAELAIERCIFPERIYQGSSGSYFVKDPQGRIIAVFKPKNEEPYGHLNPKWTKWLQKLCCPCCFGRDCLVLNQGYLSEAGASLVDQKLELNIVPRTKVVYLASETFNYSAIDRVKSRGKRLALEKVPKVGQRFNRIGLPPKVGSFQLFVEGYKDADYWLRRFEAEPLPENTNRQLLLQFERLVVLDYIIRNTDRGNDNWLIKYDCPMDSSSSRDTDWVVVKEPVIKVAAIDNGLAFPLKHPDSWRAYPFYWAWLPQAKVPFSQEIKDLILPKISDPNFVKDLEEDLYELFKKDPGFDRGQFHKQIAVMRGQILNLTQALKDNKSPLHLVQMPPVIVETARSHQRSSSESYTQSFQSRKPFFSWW
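ADP-Glo luminescence measured ADP generated by PI4K2A enzyme (4 ug/mL before mixing) with 1.2 mM PI substrate (pre-mix) and 300 microM ATP (pre-mix). Tris pH7.5 buffer with MgCl2, Triton X-100; 1 h reaction at ambient temperature.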
TrxR1 substrate: substrates of rat thioredoxin reductase 1; O89049; purified TrxR1 substrate turnover, NADPH consumption readout; AID 588456; hit rate 0.01% among 390,000; Potency, µM (top dose mostly 114 µM), without a hit: at the highest dose activity change, negative = substrate turnover; also: potency is read from the fitted curve at half-maximal effect; nearly all actives have a fitted effect of over 50% in size
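Rat TrxR1, dispensed at 90 nM, was prereduced with 400 uM NADPH (final) for 5 min at ~22 deg C, then incubated with compound 15 min before 400 uM selenite. A first-read NADPH fluorescence drop versus no-compound background flagged substrates.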
Coupling enz: coupling enzyme interference in Giardia aldolase counter-screen. coupling enzyme system counterscreen, AmpLite Red fluorescence. hit rate 0.67% among 290,000. activity change, negative = inhibition, % at 58.2 µM, hits read low; in the data active = activity change below about -30%
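Activity here indicates interference with the coupling reaction, not aldolase inhibition. Compounds at 57.5 uM final met coupling enzymes for 10 min at RT; substrate and AmpLite Red detection followed, with a 525/598 nm fluorescence read after 20 min.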
* marks the source's active call; other numbers are inactive results; ? = inconclusive; / = no result given; ! = repeats disagree; [ ] = another dose, or the depositor's remark. Unless noted, calls follow the shape of the dose curve; as a rule, active = well fitted curve in the direction sought with a large enough effect; inconclusive = small, poorly fitted or top-dose-only effect, or another doubt; inactive = no such curve, though single readings can be large; an effect the other way counts as inactive or inconclusive. Unless noted, % is scaled to controls: 0 for no effect and ±100 for the full control effect.

SMILES | GALK inhibitor | Giardia killer | rTrxR1 inhibitor | PI4K2A block | TrxR1 substrate | Coupling enz
CN1CCc2nc(SCC(=O)Nc3cccc(F)c3)c(C#N)c(-c3cccs3)c2C1 | 0% | -4 | 5µM* | -13 | 5% | -10
CCOc1ccc(OCC)c(NC(=O)CCc2nc3cccnc3n2-c2ccccc2)c1 | / | / | -3% | 8 | -8% | /
COc1ccc(O)c(C(c2c(C)[nH][nH]c2=O)c2c(C)[nH][nH]c2=O)c1 | 9% | -15 | 16%[57.1 µM] | -62* | -2%[57.1 µM] | -29
COc1ccc(-c2nc3c(=O)n(C)c(=O)nc-3n(C)n2)cc1 | / | -99* | ? | / | ? | /
Cc1ccc(C(CC(=O)N2CCOCC2)c2ccco2)cc1 (centres undefined) | 0% | 12 | 45µM* | -3 | 2% | 5
O=C(O)c1ccccc1C(=O)c1ccc2c(c1)N(Cc1cccc(F)c1)C(=O)CO2 | 6% | -27 | 27% | -1 | 1% | -42*
CCC(=O)Nc1nnc(S(=O)(=O)N(C)Cc2ccco2)s1 | 5% | 11 | ? | -3 | -5% | /
Cc1ccc2nc(-c3ccc(O)c(O)c3)cn2c1 | 3% | ? | -12% | ? | -2% | -7
O=C(C[n+]1cccc2cccc(O)c21)c1ccccc1 | / | / | 4% | / | -6% | /
O=C(O)CSCC(=O)Nc1ccc(Cl)cc1C(F)(F)F | 1% | -17 | -21% | 1 | -11% | 4
O=C(N/N=C/c1ccc([N+](=O)[O-])o1)c1cc2ccccc2o1 | / | -96* | -8% | -4 | 0% | 0
CCOc1ccc(S(=O)(=O)N2CCN(c3nc(-c4ccccc4)nc4ccccc34)CC2)cc1OCC | / | -4 | 18% | / | -1% | /
Cc1cccc(Cn2cnc3c(cnn3C(C)(C)C)c2=O)c1F | / | / | -1% | / | -8% | /
O=C(c1cc(Br)cc(Br)c1)N1CCC(Oc2cccnc2)CC1 | / | / | / | 2 | / | /
C=CCC1NS(=O)(=O)OCC1NC(=O)OCC(Cl)(Cl)Cl (centres undefined) | / | 0 | 10%[57.1 µM] | -1 | 3%[57.1 µM] | -1
COc1ccccc1C1NC=C([N+](=O)[O-])C=C1[N+](=O)[O-] (centres undefined) | 3% | ? | -12%[57.1 µM] | -3 | -1%[57.1 µM] | -17
O=C1C2=C(S[C@@H]3O[C@H](CO)[C@@H](O)[C@H](O)[C@H]3O2)C(=O)c2ccccc21 | / | / | / | / | / | -40*
CCc1ccc(S(=O)(=O)/N=C2/C=C(Sc3ncn[nH]3)C(=O)c3ccccc32)cc1 | -4% | 0 | ? | -56* | 7.9µM* | -58*
Fc1ccc(NC(=S)Nc2cccc3ccccc23)cc1 | -4% | 37 | 2% | 0 | 28% | -5
N#Cc1c(-c2ccco2)nc(SCC(=O)Nc2cccc(Cl)c2)[nH]c1=O | -1% | 3 | 14µM* | 0 | -4% | 7
CC(C)CCNc1nc2c(S(=O)(=O)c3ccc(Br)cc3)nnn2c2ccsc12 | / | / | 36% | -8 | 17% | /
O=C(CCNc1cc(Cl)cc(Cl)c1)c1ccco1 | 2% | -7 | 8.9µM* | 3 | 2% | 0
Cc1ccc(C)c(OCCCC(=O)O)c1 | -2% | ? | -4%[57.1 µM] | 0 | 13%[57.1 µM] | 6
NC(=O)COc1ccccc1 | 4% | 6 | 19% | 5 | 7% | 5
CC(C)CC(=O)N1C/C=C\C[C@@H](c2ccc(Cl)cc2)N(Cc2ccc(Cl)cc2)C(=O)[C@@H]1Cc1ccccc1 | / | / | 8% | / | 1% | /
SMILES | GALK inhibitor | Giardia killer | rTrxR1 inhibitor | PI4K2A block | TrxR1 substrate | Coupling enz
COc1cccc(CS(=O)(=O)c2nnnn2-c2ccccc2)c1 | / | / | / | / | / | 2
COC(=O)c1cc(Cl)ccc1OC | / | / | / | 3 | / | /
Cc1nc2ccc(Cl)cc2nc(C)/c1=N\O | -6% | -1 | ? | 1 | -5% | -33*
COC(=O)c1ccc(C2C(C#N)=C(N)Oc3cc(O)ccc32)cc1 (centres undefined) | -4% | -14 | 18µM* | -1 | -3% | -1
Cc1ccccc1C(=O)Nc1nnc(S(=O)(=O)N(C)Cc2ccco2)s1 | 0% | -22 | 45µM* | 2 | 4% | -4
O=C(c1ccc(F)cc1)c1cc2ccc(O)cc2oc1=O | 14% | -2 | ? | -88* | -2% | 8
Cc1cc(C)c(S(=O)(=O)/N=C2\C=C(Nc3ccc(C(=O)O)cc3)C(=O)c3ccccc32)c(C)c1 | -2% | -5 | -15% | ? | -12% | -42*
O=C(NC(N1CCCC1)C(Cl)(Cl)Cl)c1ccccc1 (centres undefined) | -1% | 9 | 32µM* | -1 | 2% | /
O=C(Oc1ccc(=O)n(-c2ccccc2)n1)c1cccc(Cl)c1 | 4% | -16 | 3.5µM* | 8 | 13%[57.1 µM] | 2
COc1cc2nc(N3CCNCC3)nc(N)c2cc1OC | 0% | 16 | 79µM* | 3 | 59% | -3
CC1CCN(c2ccc(-c3cccc(NS(=O)(=O)c4cccs4)c3)nn2)CC1 | / | / | 24%[57.1 µM] | -3 | 0%[57.1 µM] | /
CCCCn1c(=S)[nH]c2ccc(N3CCOCC3)cc2c1=O | 0% | / | / | / | / | 0
O=C(Nc1ccc2c(c1)OCO2)N1CCCc2ccccc21 | 4% | -7 | 18% | 4 | 3% | 0
Cc1ccc(NC(=O)c2nc(S(=O)(=O)Cc3ccccc3F)ncc2Cl)cc1 | / | / | 2.8µM* | / | 9% | /
COc1ccc(NC(=O)c2csc3c2CCCC3)cc1 | 0% | 9 | 17% | -61* | -4% | -5
O=C(O)c1cccc(C(=O)O)n1 | -1% | / | / | / | / | -80*
CCOC(=O)[C@]12CCCCC/C=C\1N(CCc1ccc(Cl)cc1)C(=O)[C@H]2CC(=O)N1CCC(c2ccccc2)CC1 | / | / | / | -4 | / | /
O=C(CCC(=O)Nc1ccc(Cl)cc1Cl)N/N=C/c1ccc([N+](=O)[O-])o1 | 10% | -82* | 11µM* | -1 | -5% | -16
O=C(NCc1ccco1)c1cccc(NC(=O)c2ccco2)c1 | -2% | 5 | 50µM* | -10 | 2% | -6
CCC1(c2ccc(O)cc2)NC(=O)N(C)C1=O (centres undefined) | / | / | / | / | / | -1
